Source: PubChem BioAssay
Hits are enriched below; roughly 2% of the tested compounds scored in any of these assays.
EP2 antag = inhibitors of human EP2 prostaglandin E2 receptor; P43116; C6 glioma cells expressing human EP2, cAMP TR-FRET; cells stimulated with saturating PGE2; inhibition, % at 25 µM; hit rate 0.52% among 260,000;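 active = percent inhibition above 40 after rounding to a whole number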;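 note: rat C6 glioma host cells with rolipram phosphodiesterase inhibitor present; the protocol text gives 20 µM as final concentration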
Target sequence (P43116 whole entry, looked up): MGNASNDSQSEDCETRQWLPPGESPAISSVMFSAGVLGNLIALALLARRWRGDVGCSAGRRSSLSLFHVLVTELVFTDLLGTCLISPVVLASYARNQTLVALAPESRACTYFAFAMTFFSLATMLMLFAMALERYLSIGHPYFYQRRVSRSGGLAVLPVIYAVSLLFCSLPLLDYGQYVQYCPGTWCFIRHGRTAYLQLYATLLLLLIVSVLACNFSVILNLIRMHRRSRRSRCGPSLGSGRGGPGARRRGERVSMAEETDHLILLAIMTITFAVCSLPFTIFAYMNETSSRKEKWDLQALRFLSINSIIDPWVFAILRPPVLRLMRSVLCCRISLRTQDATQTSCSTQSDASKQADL
EP2 mod = EP2 receptor (human) modulation. hit rate 0.83% among 260,000. EP2-expressing cells, cAMP HTRF FRET, PGE2 co-stimulation. AID 940. P43116. induction, % at 25 µM;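 active = compounds whose cAMP rise, as percent of the full-agonist control response, exceeds 60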;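 note: rat C6 glioma line stably carrying human EP2 under a CMV promoter; the protocol text gives 20 µM as final concentration; 100% = response of wells given 1 µM PGE2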
CHT allo act = human CHT allosteric activation; B-score at 10 µM; hit rate 0.49% among 310,000; AID 488977; Q9GZV3; CHT-expressing cells, membrane potential dye, choline EC20; active compounds read high; LV-AA mutant CHT in HEK293 cells;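 active = initial fluorescence not abnormally high and integrated response B-score, plate-corrected, over 3 SD above library mean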
CHT inh = human CHT choline transport inhibition | Q9GZV3 | CHT-expressing cells, membrane potential dye, choline response; active compounds read low | B-score at 10 µM | hit rate 0.86% among 310,000 | AID 488975;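 active = B-score over 3 SD under the library average, and starting fluorescence ratio not unusually high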;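 note: choline stimulus applied at its EC90 after an EC20 pre-addition; B-score computed on integrated fluorescence ratio after choline addition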
CHT act confirm = human CHT activation, confirmatory screen | shares compounds with CHT allo act | CHT-expressing cells, membrane potential dye fluorescence (FDSS); % of choline EC20–EC90 response window; HEK293 expressing CHT LV-AA mutant; choline added at its EC20 | activation, % at 10 µM | hit rate 91% among 2,500;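 active = primary screen active, with duplicate mean activation above negative control mean plus 3 SD, cut at about 11% in these data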
HEK293 MP dye = CHT activator counter-screen hit in parental HEK293 cells; shares compounds with CHT allo act; membrane potential dye fluorescence (FDSS); measured after EC20 choline addition; ratio readout change at 10 µM, hits read low; hit rate 62% among 2,500; AID 623908;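 active = duplicate-averaged ratio beyond 3 SD from buffer wells, up or down, though filed actives are nearly all decreases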
Starred values were filed as active, the others as inactive; i = inactive; . = not tested or not shown.

SMILES	EP2 antag	EP2 mod	CHT allo act	CHT inh	CHT act confirm	HEK293 MP dye
COc1cccc(CNC(=O)CCC2CCCN(c3cc(C)nc(N(C)C)n3)C2)c1 (stereo unspecified)	5.7	-17.3	i	i	47.9*	-39.7*
CCN1CCN(CCCNC(=O)c2ccc3c(c2)N(Cc2ccccc2)CCS3)CC1	.	.	i	i	.	.
Cc1cc(N2CCN(Cc3nc(-c4ccc(F)cc4)oc3C)CC2)cc(C)n1	6.3	-11.7	6.85*	i	42.7*	-46.7*
O=C(CCCO)c1ccc2c(c1)OCCO2	17.2	24.3	i	i	.	.
O=S(=O)(c1ccccc1Cl)N1CCC(n2nnc3ccccc32)CC1	11.7	-47.9	.	.	.	.
CN1CCN(c2c(F)cc3c(=O)c(C(=O)O)cn4c3c2SCC4)CC1	28.1	46.1	9.9*	i	23.4*	-69.3*
CCOC(=O)c1c[nH]c2c(C)ccc(Cl)c2c1=O	10.1	-18.9	i	i	.	.
COc1ccc(-c2cc(-c3ccccc3)nc(=O)[nH]2)cc1	3.9	6.5	i	i	.	.
Cc1cc(NCCN2CCOCC2)c2ccc3ccccc3c2n1	6.8	-62.5	6.76*	i	39.4*	-41.1*
CC1CCC(C(C)C)C(OC(=O)C[n+]2cc(-c3ccc(Cl)cc3)n3c2CCCCC3)C1 (stereo unspecified)	14.3	-41.9	13.4*	i	64.4*	i
COc1cc(C(=O)N/N=C/c2ccsc2C)cc(OC)c1OC	7.7	-1.8	i	i	18.7*	i
CCCc1nc2c(C)cc(C)cc2c(N)c1CC	12.5	3.8	7.08*	i	44.2*	-38.2*
Cc1cc(NCCN(C)C)n2nc(-c3ccc(Cl)cc3)cc2n1	10.5	-19.7	.	.	.	.
COc1ccc2[nH]c(=O)c(CN(CC3CCCO3)S(=O)(=O)c3ccc(C(C)=O)cc3)cc2c1 (stereo unspecified)	15.0	-12.9	.	.	.	.
O=C(Nc1ccccc1-c1nc2ccccc2s1)c1ccco1	20.5	57.2	i	i	.	.
Cc1nc2c(C)cccc2c2c1COC2	6.6	-2.9	i	i	55.3*	-59.5*
COC1=C(Nc2ccc(O)cc2)C(=O)c2ccccc2C1=O	7.7	-17.0	i	i	29.0*	-78.1*
Cc1ccc(S(=O)(=O)Nc2nncs2)cc1	9.0	11.2	9.46*	i	-2.9	i
CC1CCN(S(=O)(=O)c2ccc(NC(=O)CN3CCCC3)cc2)CC1	.	.	i	i	.	.
Cc1cc(C)c2c(c1)cc(C)c1nn(CC(=O)NC3CC3)c(=O)n12	8.4	-20.1	.	.	.	.
Cc1ccsc1-c1nc2cnccn2c1NC1CCCC1	.	-81.6	.	.	.	.
Cc1ccc(N/C(N)=N/c2nc(CSc3nnc(C)s3)cc(=O)[nH]2)c(C)c1	4.5	-19.1	6.88*	i	23.8*	i
c1csc(-c2nc3nc4ccccc4nc3n2Cc2ccc3c(c2)OCO3)c1	9.8	9.2	8.66*	i	15.4*	i
O=C(CN(Cc1ccco1)C(=O)c1nsc(Cl)c1Cl)NC1CCCC1	10.6	8.5	.	.	.	.
CCOC(=O)N1CCN(C(=O)c2ccc3c(c2)N(CC)CCS3)CC1	15.6	6.4	i	i	.	.
SMILES	EP2 antag	EP2 mod	CHT allo act	CHT inh	CHT act confirm	HEK293 MP dye
CN(C)c1ccc(-c2n(C)c3ccccc3[n+]2C)cc1	31.2	-26.4	8.29*	i	63.7*	-50.6*
COCCNc1nnc(SCC(=O)Nc2nnc(-c3ccccc3)o2)s1	.	.	6.6*	i	4.5	i
COc1ccccc1OCC(=O)Nc1ccc2c(c1)n(C)c(=O)n2C	5.0	32.3	6.63*	i	62.7*	-53*
C/C(=N\NC(=O)c1nnn(-c2nonc2N)c1CN1CCC(C)CC1)c1cccc(Br)c1	.	.	i	i	15.8*	i
CCOC(=O)n1cc(C(=O)c2ccccc2O)cn1	.	.	i	i	30.1*	-38.4*
CN(C)CCNC(=O)c1onc(CSc2ccncc2)c1C(=O)NCCN(C)C	14.7	.	i	i	50.2*	-58.2*
CCn1c(COc2ccccc2)nnc1SCC(=O)N1CCCCC1	5.9	-14.2	.	.	.	.
O=C(c1cnccn1)N1CCC(c2ccnc3nc(C(F)(F)F)nn23)CC1	.	-12.8	.	.	.	.
CCn1c(C)c(C(C)=O)c(N2CCCC2)nc1=S	3.4	-6.4	i	i	2.7	i
COc1ccccc1NC(=O)c1cc2c(CO)cnc(C)c2oc1=Nc1ccccc1	.	.	i	i	.	.
COc1ccc(-n2nnnc2SCC(=O)Nc2ccc(C)cc2C)c(OC)c1	18.6	-54.2	.	.	.	.
O=C(CN1C(=O)[C@H]2CCCN2C(=O)c2ccccc21)NCc1ccc(Cl)cc1	1.7	-27.2	.	.	.	.
Cc1nnc2n(-c3ccccc3)c(=O)c3c4c(sc3n12)CCCC4	5.5	21.8	6.46*	i	26.1*	-40.3*
COc1ccc(/C=N/Nc2ccccn2)cc1OC	3.6	13.1	i	i	41.5*	-42.6*
CCOC(=O)C1CCCN(C(=O)c2ccc3c(c2)OCO3)C1 (stereo unspecified)	3.0	-11.7	i	i	.	.
Cc1nn(C(=O)c2nn(C)cc2I)c(C)c1Cl	9.4	-10.0	.	.	.	.
CC(=O)c1cccc(Nc2nc(=O)c3cccnc3s2)c1	14.7	8.3	6.96*	i	48.4*	-43.8*
Cc1ccc(C(=O)Oc2ccc3ccc(=O)oc3c2)cc1	.	.	i	i	.	.
Cc1cc(C)nc(/N=C(\N)Nc2ccc(S(=O)(=O)Nc3nc(C)cc(C)n3)cc2)n1	1.0	20.7	8.74*	i	59.3*	-58.1*
O=C(NCCc1ccc(F)cc1)c1cc([N+](=O)[O-])ccc1N1CCOCC1	.	.	i	i	2.3	i
CCc1ccc(-c2csc3[n+]2CCN3C(C)=O)cc1	10.0	3.8	i	i	41.2*	i
Cc1cc(-c2cncnc2C2CCCN(C(=O)c3ccc(Cn4cccn4)o3)C2)on1 (stereo unspecified)	.	-9.2	.	.	.	.
CCOc1ccc(S(=O)(=O)N2CCCCC2)cc1NC(=O)C1CSC2(C)CCC(=O)N12 (stereo unspecified)	.	.	i	i	25.5*	i
COc1ccc(CNc2ccc3c(c2)nc(C)n3C)cc1OC	.	.	6.62*	i	26.2*	-47.6*
COC(=O)C1CCCCN1C(=O)c1cc(COc2cccc3cnccc23)on1 (stereo unspecified)	.	.	i	i	.	.
Cc1cc(-n2c(C)c3c(C)nnc(C)c3c2C)ccc1N	12.1	-16.2	6.75*	i	37.7*	-21.5*
